Here are results for 40 sequences from the OligoGym collection.
Further: reference of the scale not given here.

In the first experiment the target is RIT1. Briefly: pooled miR-30 sensor sort-seq; sequence = guide strand. The settings on record: shRNA.
As to TTATAAGCATCTTCAATGGTGG, the sensor-assay potency score (higher = more potent) is -0.101.

Regarding TTGAGGTCTGACTTGTTTCCCA, the sensor-assay potency score (higher = more potent) is -0.117.

Turning to TTAGCCTCTTCCATACACTGTT, the sensor-assay potency score (higher = more potent) is -0.476.

Sequence TTCTTTCCTACGTATCTCCCGT showed a sensor-assay potency score (higher = more potent) of -0.212.

As for TAAGCTGTTTAAACTCACGAAC, the sensor-assay potency score (higher = more potent) was -0.618.

As for TCGGACTCGATAAATAAGCTGT, the sensor-assay potency score (higher = more potent) was -0.314.

TAAACTCTGCCTGTCCAGCTGT: the sensor-assay potency score (higher = more potent) stood at 0.108.

Consider TTGGTGACCTGTCTTAGCTGTT, for which the sensor-assay potency score (higher = more potent) is -0.52.

The target in the next experiment is RNASE11. The description is as above. The settings on record: shRNA.
The sequence TTGGATTTTTCACTCCTCCAGT returned a sensor-assay potency score (higher = more potent) of -0.449.

Consider TTTAGTAAGACCCTAGTCCTAA, for which the sensor-assay potency score (higher = more potent) was -0.427.

The sequence TTCTCTAATGAGGTAACACTAT registered a sensor-assay potency score (higher = more potent) of -1.05.

Sequence TTCGTCTGTAAATTCTTCTTTA yielded a sensor-assay potency score (higher = more potent) of -0.406.

TTTAACTAACAGGATCGGGTTC showed a sensor-assay potency score (higher = more potent) of -0.116.

TGATGCTTCTGCAAGAACCAGG: the sensor-assay potency score (higher = more potent) is -0.377.

For the sequence TCTTTAATTATCTTCATTGTGC, the sensor-assay potency score (higher = more potent) is -0.382.

For the sequence TTCTGTACAAACTTGCAGCTGG, the sensor-assay potency score (higher = more potent) was 0.788.

TAATGAGGTAACACTATGGTAT: the sensor-assay potency score (higher = more potent) was -0.534.

In the case of TATTGCATCTCTTCGTCTGTAA, the sensor-assay potency score (higher = more potent) was 0.018.

In the case of TTGTGCTTTCTGATGCTTCTGC, the sensor-assay potency score (higher = more potent) was 0.534.

Sequence TTATCTTCATTGTGCTTTCTGA displayed a sensor-assay potency score (higher = more potent) of -0.608.

The next experiment concerns the target RNF113A. Described as above. The settings on record: shRNA.
For the sequence TAGTTTAGCAATCAATTCTTTC, the sensor-assay potency score (higher = more potent) is -0.827.

TAGCTCGATGCTTCTCTAGTTT yielded a sensor-assay potency score (higher = more potent) of -0.684.

On to TTTTCCTCTTCCTCTTCGCTGC, for which the sensor-assay potency score (higher = more potent) was -0.23.

Sequence ATAGATCTTGTCATCCTCCTTG gave a sensor-assay potency score (higher = more potent) of 0.536.

In the case of TACTGCTGCCGCTTTCTCCGGG, the sensor-assay potency score (higher = more potent) was -0.242.

As to TAGATCTTGTCATCCTCCTTGC, the sensor-assay potency score (higher = more potent) worked out at 0.184.

TTAGCAATCAATTCTTTCGCTG showed a sensor-assay potency score (higher = more potent) of 0.0148.

The sequence TTCGTCGCTACTGCTGCCGCTT yielded a sensor-assay potency score (higher = more potent) of -0.608.

As for TTCGCTGCTCAAGTCGCCGTAA, the sensor-assay potency score (higher = more potent) was -0.391.

Sequence TTTACCACTGTCACGGGTCTTC displayed a sensor-assay potency score (higher = more potent) of -0.541.

In the case of TTTTCCGGTCGAACCACAGTGC, the sensor-assay potency score (higher = more potent) was -0.536.

TAGCAATCAATTCTTTCGCTGG gave a sensor-assay potency score (higher = more potent) of 0.133.

A further experiment has as its target RNF122. Described as above. The settings on record: shRNA.
The sequence TATCCGTATCGCTCACTCTGTG yielded a sensor-assay potency score (higher = more potent) of -0.565.

The sequence TTTCACCAGACACTTGCGGTGA had a sensor-assay potency score (higher = more potent) of -0.949.

As to TTGCTGATAAAATAGCAGCAGA, the sensor-assay potency score (higher = more potent) was -0.908.

In turn, TAACTTCTTGGCATCACCTTTA showed a sensor-assay potency score (higher = more potent) of -0.252.

AAGTCTTCCAGACAGACTGCGC came in with a sensor-assay potency score (higher = more potent) of -0.854.

Turning to TAGAATCCCAATGTTCTGCGTG, the sensor-assay potency score (higher = more potent) is 0.594.

Sequence TATAATTGTAACTTCTTGGCAT came in with a sensor-assay potency score (higher = more potent) of 0.823.

ATATCCGTATCGCTCACTCTGT: the sensor-assay potency score (higher = more potent) is -0.868.
